Test results taken from PubChem BioAssay AID2391 (Southern Research Specialized Biocontainment Screening …, 2010).
Among all 310,000 compounds or so, about 410 (0.13%) were called active. Another 2% or so got no clear call; they are omitted. No rule for the calls is given here. These entries were drawn from the full list. Potency and affinity values are given separately.

Assay: inhibition of RSV-induced cytopathic effect – HEp-2 cells, primary 10 µM value included (AID 2391)
Conditions: at 10 µM, hits give high values

CPE inhibition, inactive:
CCCCCCSc1cccc(-c2nc3ccc(Cl)cn3c2NCc2ccccc2)c1 -1.21%
O=C(CCSc1nnc2scc(-c3ccccc3)n12)Nc1nc(-c2ccccc2)ns1 9.19%
CCN(c1ccccc1)S(=O)(=O)c1cccc(C(=O)NCC(c2cccs2)N(C)C)c1 (stereo not given) -0.95%
CCOC(=O)C1=C(C)N=c2s/c(=C\c3ccc(OCC(=O)O)cc3)c(=O)n2C1c1ccc(Cl)cc1 (stereo not given) 18.1%
CCOC(=O)C1=C(C)N=c2s/c(=C\c3ccc(OCC(=O)O)c(OC)c3)c(=O)n2C1c1ccc(OC)cc1 (stereo not given) 2.77%
CC1CC(C)CN(S(=O)(=O)c2ccc(C(=O)OCC(=O)NCCN3C(=O)CSC3=O)cc2)C1 (stereo not given) 0.02%
Cc1nnc(SCC(=O)N(C2CCCCC2)C2CCS(=O)(=O)C2)n1N (stereo not given) -1.53%
O=C(CSc1nc2ccccc2o1)N1CCCC1 -0.37%
COC(=O)C1=C(C)N(Cc2ccco2)C(=O)N[C@@H]1c1ccc(Br)cc1 0.6%
COC(=O)C1=C(C)N(Cc2ccco2)C(=O)N[C@@H]1c1ccco1 0.83%
COC(=O)C1=C(C)N(CC2CC2)C(=O)N[C@H]1c1ccc(Br)cc1 27%
COC(=O)C1=C(C)N(Cc2ccco2)C(=O)N[C@@H]1c1ccccc1 2.19%
CCN1C(=O)N[C@@H](c2cccc(C(F)(F)F)c2)C(C(=O)OC)=C1C -0.08%
COC(=O)C1=C(C)N(Cc2ccco2)C(=O)N[C@@H]1c1cccc(C(F)(F)F)c1 4.06%
CCOCCOC(=O)C1=C(C)Nc2ccc(C)cc2S1 2.03%
CN(C(=O)COC(=O)c1cc(S(=O)(=O)N2CCOCC2)ccc1Cl)C1CCS(=O)(=O)C1 (stereo not given) -1.51%
CCn1nnnc1-c1ccc(OC)c(S(=O)(=O)Nc2ccc(C(=O)OC)cc2)c1 1.29%
Cc1ccc(CC(=O)NCC2CCCCC2)cc1 0.51%
Cc1ccsc1CNC1C2CC3CC(C2)CC1C3 (stereo not given) -1.39%
Cc1ccc(C(=O)N/C(=C\c2ccc(Cl)cc2)C(=O)NCCCN2CCOCC2)cc1 2.02%
CC(C)c1ccc(/C=C(\NC(=O)c2ccccc2)C(=O)NCCCN2CCOCC2)cc1 0.11%
Cc1ccc(C(=O)N/C(=C\c2ccc(Cl)cc2)C(=O)NCCN2CCOCC2)cc1 0.95%
CC(C)c1ccc(/C=C(\NC(=O)c2ccccc2)C(=O)NCCN2CCOCC2)cc1 0.84%
N#C/C(=C\c1ccc(OCc2ccc(C(=O)O)cc2)cc1)C(=O)NCc1ccccc1 1.49%
CCOc1ncccc1C(=O)N(C)CC(=O)Nc1ccccc1SC 1.11%
Clc1ccc(Sc2cc(Cl)c(-c3ccccc3)nn2)cc1 4.99%
O=C(C1=COCCO1)N1CCN(S(=O)(=O)c2cccc(F)c2)CC1 1.49%
Cc1cc2c(cc1S(=O)(=O)Nc1cccc(C)c1C)n(C)c(=O)c(=O)n2C -1.46%
CN(C)S(=O)(=O)c1cccc(NC(=O)COC(=O)CCC(=O)c2cccs2)c1 -1.26%
Cc1ccc(S(=O)(=O)NNC(=O)Nc2ccc(C)c(C)c2)c(C)c1 1.56%
COc1cccc(CN2C(=O)C3CCCN3c3ccc(S(=O)(=O)N4CCOCC4)cc32)c1 (stereo not given) 15.8%
COc1ccc(CCNC(=O)c2ccc(-c3ccc([N+](=O)[O-])cc3)o2)cc1OC 3.03%
COc1ccc(CCNC(=O)c2ccc([N+](=O)[O-])cc2)cc1 0.4%
COC(=O)c1ccccc1OC(=O)c1cc2ccccc2oc1=O -0.19%
Nc1nc(SCC(=O)c2ccc(F)cc2)n[nH]1 0.71%
O=C(CNc1ccccc1)N/N=C/c1cn(-c2ccccc2)nc1-c1ccccc1 6.81%
O=C(CNc1cccc(C(F)(F)F)c1)N/N=C/c1ccccc1C(=O)O 1.07%
CCOC(=O)N1CCN(C(=O)COc2ccc3c(c2)C(=O)CC(C)(C)O3)CC1 1.7%
COc1ccc(C(C(=O)NC2CCCC2)N(C(=O)c2snc(C(N)=O)c2N)C2CCCC2)cc1OC (stereo not given) 3.34%
COc1ccc(C(C(=O)NC2CCCC2)N(C(=O)c2snc(C(N)=O)c2N)c2ccccc2OC)cc1OC (stereo not given) 17.8%
COc1cc(C(C(=O)NC2CCCC2)N(C(=O)c2snc(C(N)=O)c2N)c2ccccc2)cc(OC)c1OC (stereo not given) 1.74%
Cc1ccc(N(C(=O)c2snc(C(N)=O)c2N)C(C(=O)NC2CCCC2)c2ccncc2)cc1 (stereo not given) 0.36%
Cc1ccc(C(CCN(Cc2ccccc2)C(=O)c2ccco2)c2ccco2)cc1 (stereo not given) 6.53%
Cc1cccc(CSc2nc3sc(C)c(C)c3c(=O)n2Cc2ccco2)c1 13.2%
COc1ccc(-n2c(SCC(=O)Nc3ncc(Cl)cc3Cl)nc3ccccc32)cc1 18.7%
Cc1cc(SCC(=O)Nc2ncc(Cl)cc2Cl)nc2ccccc12 5.54%
Cc1ccc(-n2c(SCC(=O)Nc3cccc(S(N)(=O)=O)c3)nc3ccccc32)cc1 1.64%
COc1ccc(-n2c(SC(C)C(=O)Nc3ncc(Cl)cc3Cl)nc3ccccc32)cc1 (stereo not given) 15.9%
COCCn1c(SCC(=O)Nc2ccc(Cl)cn2)nc2ccccc21 -1.02%
O=C(CSc1nnc2ccccn12)Nc1ncc(Cl)cc1Cl 4.23%
CC(=O)N[C@@H](Cc1ccc(O)cc1)CN1C(N)=NC[C@@H]1CC(C)C -0.28%
O=C(COc1cccc2c1CCNC2=O)Nc1cccc(C(F)(F)F)c1 1.19%
C/C(=N/OC(=O)C1CC12CCC2)c1ccc(Br)cc1 (stereo not given) 2.98%
CCOC(=O)C1CCN(C(=O)CC(C)S(=O)(=O)c2ccc3c(c2)NC(=O)CO3)CC1 (stereo not given) 7%
CCOc1ccc(S(=O)(=O)Nc2ccc(F)cc2)c(C)c1C 6.57%
Cc1cccc(C)c1OCc1cc(C(=O)N2CCN(C3CCCC3)CC2)no1 0.09%
O=C(Oc1ccc(-c2nnco2)cc1)N1CCCCC1 2.35%
OCCNc1c2ccccc2nc2c(F)c(F)c(F)c(F)c12 -1.66%
CCCNc1c(F)c(F)c2c(C)c3ccccc3nc2c1F -1.87%
CCOc1ccc(C2=C/C(=C/c3cccnc3)C(=O)O2)cc1 1.93%
COc1ccc(OC)c(CCNC(=O)CN2C(=O)CCSc3ccccc32)c1 -3.24%
Cc1ccc2nc(-c3cccc(N)c3)[nH]c2c1 2.27%
Cc1ccc2[nH]c(-c3cccc(F)c3)cc(=O)c2c1 -0.29%
Cc1cccc(-c2nc(CS(=O)CC(=O)NCCc3ccccc3)c(C)o2)c1 (stereo not given) 0.05%
COCc1[nH]nc2c1C1(C(=O)N(C)c3ccccc31)C(C#N)=C(N)O2 (stereo not given) 2.9%
O=C1c2ccccc2C(=O)N1CCc1csc(-c2ccccc2)n1 3.44%
O=C1c2ccccc2C(=O)N1CCc1csc(-c2ccc(F)cc2)n1 2.17%
CCSc1nc(O)cc(=O)n1-c1ccc(OC)cc1 -0.46%
CC(NC(=O)c1nn(C)c(=O)c2ccccc12)c1ccc(F)cc1 (stereo not given) 1.39%
O=C(/C=C/c1ccco1)Nc1sc2c(c1C(=O)O)CCC2 3.96%
O=C(Nc1sc2c(c1C(=O)O)CCCCC2)c1ccccc1 2.56%
O=C(O)CCC(=O)Nc1sc2c(c1C(=O)NCc1ccccc1)CCCC2 1.43%
O=C(/C=C/c1cccs1)Nc1sc2c(c1C(=O)O)CCCC2 16.6%
Cc1ccc(S(=O)(=O)N2CCN(c3ccc([N+](=O)[O-])c(Sc4nncn4C)c3)CC2)cc1 2%
Cn1cnnc1Sc1cc(N2CCN(S(=O)(=O)c3ccccc3)CC2)ccc1[N+](=O)[O-] 2.72%
Cc1ccc(C(=O)COC(=O)c2ccncc2)cc1[N+](=O)[O-] 1.18%
CCCCCCCN1C/C=C\C(c2ccc(OC)cc2)N(Cc2ccc(F)cc2)C(=O)[C@H]1Cc1ccccc1 (stereo not given in full) 0.33%
CCN(CC(=O)NCc1ccccn1)S(=O)(=O)c1cc(Cl)ccc1Cl -1.64%
Cc1ccc2[nH]c3c(=O)[nH]ncc3c2c1 -1.42%
CCNC(=O)C1CN(S(=O)(=O)c2ccccc2)CCN1S(=O)(=O)c1ccccc1 (stereo not given) -2.71%
CC(C)(C)NC(=O)C1CN(S(=O)(=O)c2ccccc2)CCN1S(=O)(=O)c1ccccc1 (stereo not given) 0.62%
CCCCn1c(N)c(N(CC(C)C)C(=O)c2c(CC)noc2C)c(=O)[nH]c1=O -1.37%
C/C(N)=C(/C#N)C(=O)COC(=O)C(c1ccccc1)c1ccccc1 0.91%
C/C(N)=C(/C#N)C(=O)COC(=O)c1cc2c(s1)CCC(C)C2 (stereo not given) 5.48%
C/C(N)=C(/C#N)C(=O)COC(=O)c1cccc2ccccc12 4.13%
Cc1cc(C(=O)COC(=O)c2ccc[nH]c2=O)c(C)n1-c1ccc(F)cc1 2.01%
CNC(=O)COC(=O)c1cc2c(s1)CCCC2 1.88%
C/C(N)=C(/C#N)C(=O)COC(=O)c1ccccc1O 1.5%
Cc1cc(C(=O)OCC(N)=O)c(C)n1-c1ccccc1 -3.46%
C/C(N)=C(/C#N)C(=O)COC(=O)c1ccccc1Oc1ccccc1 2.44%
